Test results as given in PubChem BioAssay.
Records with an inconclusive call do not appear. Activity calls are given as the source filed them.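 The calls were made as follows, unless noted: active = inhibition above 54%, about 3 SD of non-fluorescent compounds; inactive = the rest.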

Experiments:
[1] = yeast TOR pathway RPL19A-GFP modulators, primary screen, cell-based, S. cerevisiae, multiplex flow cytometry (AID 1862; in the data active = percent of DMSO control GFP below about 86%;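 also: lower values mimic rapamycin by blocking the RPL19A rise seen in DMSO cells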); conditions: S. cerevisiae RPL19A-GFP strain, flow cytometry fluorescence, 3 h; at 10 µM; stronger effect = lower value
[2] = modulators of MEP2-GFP levels in yeast, primary screen, S. cerevisiae, multiplex flow cytometry (AID 1867;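 active = GFP response, as percent of the DMSO control, above the screen-wide mean plus 3 SD, about 139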;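 also: median GFP channel fluorescence of barcode-gated MEP2-GFP cells measured by flow cytometry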); conditions: S. cerevisiae MEP2-GFP strain, 3 h, at 10 µM, stronger effect = higher value, 100% means same as DMSO wells
[3] = modulators of CIT2-GFP expression in yeast, primary screen, S. cerevisiae, GFP fusion, multiplex flow cytometry (AID 1870;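 active = percent response above a set limit, the screen-wide mean plus 3 SD, cut at about 130% in these data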;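 also: barcoded CIT2-GFP strain pooled with four other GFP strains with rapamycin as positive control; median GFP fluorescence per well over plate mean of DMSO wells so 100% = DMSO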); conditions: 3 h, at 10 µM, stronger effect = higher value
[4] = modulators of LAP4-GFP expression in yeast, primary screen, S. cerevisiae, multiplex flow cytometry (AID 1873;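 active = GFP signal, as percent of the solvent control, above the screen mean plus 3 SD, about 149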); conditions: 3 h, at 10 µM, stronger effect = higher value
[5] = modulators of AGP1-GFP expression in yeast TOR pathway, primary screen, cell-based, multiplex flow cytometry, S. cerevisiae (AID 1887;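 active = GFP signal above the screen-wide mean plus 3 SD, that is over about 124.5% of the solvent control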;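 also: AGP1-GFP fusion strain of S. cerevisiae within a five-strain barcoded multiplex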); conditions: 3 h, at 10 µM, stronger effect = higher value
[6] = inhibitors of CD8+ T cell-vesicle binding, pilot screen, LFA-1/ICAM-1 modulator project, MLPCN validation set, flow cytometry (AID 2523;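 active = response below a set limit, under 55% cells CD8-positive and vesicle-bound, and CD8 cells' 90th-percentile brightness under 279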;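 as to vesicle binding response: mean PE anti-B7-1 fluorescence of CD8+ cells relative to row control; 100% = QL9-loaded vesicles with DMSO vehicle in the same plate row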); conditions: 2C mouse CD8+ T cells, at 7 µM, stronger effect = lower value; double positive events: measured here: CD8+/vesicle+ event percentage
[7] = target: Integrin beta-1 (Homo sapiens) + Integrin alpha-4 (Homo sapiens) (UniProt P13612+P05556); test: inhibition of HUTS-21 binding to VLA-4, pilot screen, VLA-4 allosteric modulator project, U937 cells, HUTS-21 mAb, flow cytometry, validation set (AID 2674;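 active = inhibition above 50%, about 3 SD of the validation set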;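 also: antibody binding induced by the VLA-4 ligand LDV present at three times its Kd; 0% = LDV ligand with antibody and no compound and 100% = antibody without LDV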); conditions: HUTS-21 LIBS mAb binding, at 6.7 µM, stronger effect = higher value, binding induced by LDV ligand
[8] = superoxide lowering in aged yeast cells, pilot screen, validation compound set (AID 2706;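 active = superoxide response below 65% of plate, a cut near 3 SD across the whole screen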;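 also: yeast exposed to compound for one week at 30 degrees C before staining; 100% = mean of all compound wells on the same plate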); conditions: S. cerevisiae aging, superoxide DHE fluorescence; at 10 µM; stronger effect = lower value
[9] = target: Beta-adrenergic receptor kinase 1 (Homo sapiens) (UniProt P25098); test: GRK2 binders displacing RNA aptamer, biochemical, validation, human GRK2, bead flow cytometry (AID 488806;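 active = aptamer binding inhibition above 30%, about 3 SD of noise from non-fluorescent compounds; inactive = inhibition at or below 30%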); conditions: bead-bound GRK2, FAM-aptamer displacement, at 10 µM, stronger effect = higher value
[10] = target: Beta-2 adrenergic receptor (Homo sapiens) (UniProt P07550); test: beta2AR agonists driving receptor internalization, pilot screen, cell-based, FAP fluorogen, flow cytometry, validation set (AID 504459;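 active = percent response above 42, roughly 3 SD of non-fluorescent test compounds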;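 also: agonist-driven loss of surface beta2AR via internalization measured by FAP dye flow cytometry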); conditions: Am2.2-beta2AR cells, FAP surface receptor flow cytometry; at 10 µM; stronger effect = higher value
[11] = target: AP-2 complex subunit beta (Homo sapiens) (UniProt P63010); test: inhibitors of arrestin peptide binding to AP2, pilot screen, biochemical, validation set, GST-AP2 beads, flow cytometry (AID 504541); conditions: FITC arrestin peptide, at 10 µM, stronger effect = higher value, AP2 beta2 appendage fragment, R879A mutant;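 also: AP2 carries R879A mutation and is captured from E. coli lysate; bead-bound FITC arrestin peptide fluorescence measuring arrestin peptide binding to AP2; 0% = DMSO wells and 100% = excess unlabeled arrestin peptide control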
[12] = yeast V-ATPase proton transport modulators, S. cerevisiae, pHLuorin, HTS validation (AID 504600; in the data active = response above about 15%;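 also: plate controls were DMSO for no effect and reference compound for full effect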); conditions: S. cerevisiae pHLuorin cytosolic pH, at 10 µM, stronger effect = higher value
[13] = test system: anti-desmoglein-3 scFv antibody binding to human DSG3; test: inhibitors of anti-DSG3 scFv binding to DSG3, pilot screen, biochemical, validation compound set, bead-based, flow cytometry (AID 588368;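 active = binding below the plate cutoff, the plate median minus 3 SD, with a reading above zero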;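 also: signal is the median channel fluorescence of bead-bound GFP antibody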); conditions: Protein G beads, DSG3-Fc, scFv-GFP binding, at 10 µM, stronger effect = lower value
[14] = inhibitors of fungal efflux pumps CDR1, CDR2, MDR1, pilot screen, validation compound set, multiplex, phenotypic (AID 588506;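 active = efflux inhibition above 0.42, the validation set average plus 4 SD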;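 also: Nile Red retained in cells so higher fluorescence means more efflux inhibition; 0 = negative control wells and 1 = enniatin B 25 µM full block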); conditions: S. cerevisiae pump-expressing triplex, Nile Red efflux flow cytometry; at 10 µM; stronger effect = higher value; the pumps come from Candida albicans
[15] = target: ATP-binding cassette sub-family B member 6 (Homo sapiens) (UniProt Q9NP58); test: ABCB6 transporter inhibitors, pilot screen, K562-ABCB6 cells, flow cytometry, validation set (AID 588550;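 active = inhibition above the screen-wide mean plus 3 SD, about 51%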;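 also: 0% = DMSO wells and 100% = benzethonium chloride 70 µM positive control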); conditions: K562-ABCB6 porphyrin accumulation, 1 h, at 10 µM, stronger effect = higher value
[16] = promoters of myeloid differentiation in arrested cells, primary screen, cell-based, GFP/MAC1 double positive, flow cytometry, validation set (AID 588685;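 active = differentiation response of at least 50%, scaled between solvent and reference control, from cells with both markers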;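 also: compound exposure lasts four days before antibody staining and flow analysis; 0% = DMSO wells and 100% = 5 µM fulvestrant positive control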); conditions: ER-HoxA9 marrow cells, stronger effect = higher value, normalized: vehicle 0, fulvestrant 100

Chain of ATP-binding cassette sub-family B member 6 (Homo sapiens) (Q9NP58 whole entry, looked up): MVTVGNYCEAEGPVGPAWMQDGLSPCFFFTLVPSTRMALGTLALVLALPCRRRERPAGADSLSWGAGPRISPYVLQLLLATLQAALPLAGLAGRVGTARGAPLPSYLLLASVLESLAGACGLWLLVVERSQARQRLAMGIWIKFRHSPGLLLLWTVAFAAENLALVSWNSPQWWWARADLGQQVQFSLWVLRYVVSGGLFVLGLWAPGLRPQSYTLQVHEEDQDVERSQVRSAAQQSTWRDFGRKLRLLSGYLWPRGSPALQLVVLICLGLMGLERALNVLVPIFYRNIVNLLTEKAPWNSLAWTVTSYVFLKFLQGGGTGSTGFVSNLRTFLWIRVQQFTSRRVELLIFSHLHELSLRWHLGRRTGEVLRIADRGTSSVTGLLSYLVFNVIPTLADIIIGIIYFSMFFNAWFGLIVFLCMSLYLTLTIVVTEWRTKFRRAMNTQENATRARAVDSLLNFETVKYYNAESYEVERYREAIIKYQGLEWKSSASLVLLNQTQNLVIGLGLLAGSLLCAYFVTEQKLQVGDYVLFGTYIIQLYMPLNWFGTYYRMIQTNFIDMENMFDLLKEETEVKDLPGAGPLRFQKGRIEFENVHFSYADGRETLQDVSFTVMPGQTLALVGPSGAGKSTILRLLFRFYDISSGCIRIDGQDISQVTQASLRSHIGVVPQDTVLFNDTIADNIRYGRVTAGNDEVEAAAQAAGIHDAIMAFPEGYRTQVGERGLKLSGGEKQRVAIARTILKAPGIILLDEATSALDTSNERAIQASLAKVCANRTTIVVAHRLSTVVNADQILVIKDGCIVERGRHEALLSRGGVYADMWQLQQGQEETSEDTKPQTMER
Chain of Beta-2 adrenergic receptor (Homo sapiens) (P07550 whole entry, looked up, the tested form may be a part): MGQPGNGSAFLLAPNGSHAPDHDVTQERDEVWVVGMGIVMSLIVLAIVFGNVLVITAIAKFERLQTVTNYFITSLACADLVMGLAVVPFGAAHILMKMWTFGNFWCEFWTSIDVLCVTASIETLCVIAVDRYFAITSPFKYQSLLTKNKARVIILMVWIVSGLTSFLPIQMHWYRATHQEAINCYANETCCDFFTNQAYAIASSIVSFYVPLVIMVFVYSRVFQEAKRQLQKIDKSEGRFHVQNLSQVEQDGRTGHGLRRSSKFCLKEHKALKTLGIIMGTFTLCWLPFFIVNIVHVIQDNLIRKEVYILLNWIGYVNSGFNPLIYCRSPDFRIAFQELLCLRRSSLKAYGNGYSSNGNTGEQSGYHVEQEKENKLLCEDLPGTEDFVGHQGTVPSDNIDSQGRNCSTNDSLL
Chain of Beta-adrenergic receptor kinase 1 (Homo sapiens) (P25098 whole entry, looked up): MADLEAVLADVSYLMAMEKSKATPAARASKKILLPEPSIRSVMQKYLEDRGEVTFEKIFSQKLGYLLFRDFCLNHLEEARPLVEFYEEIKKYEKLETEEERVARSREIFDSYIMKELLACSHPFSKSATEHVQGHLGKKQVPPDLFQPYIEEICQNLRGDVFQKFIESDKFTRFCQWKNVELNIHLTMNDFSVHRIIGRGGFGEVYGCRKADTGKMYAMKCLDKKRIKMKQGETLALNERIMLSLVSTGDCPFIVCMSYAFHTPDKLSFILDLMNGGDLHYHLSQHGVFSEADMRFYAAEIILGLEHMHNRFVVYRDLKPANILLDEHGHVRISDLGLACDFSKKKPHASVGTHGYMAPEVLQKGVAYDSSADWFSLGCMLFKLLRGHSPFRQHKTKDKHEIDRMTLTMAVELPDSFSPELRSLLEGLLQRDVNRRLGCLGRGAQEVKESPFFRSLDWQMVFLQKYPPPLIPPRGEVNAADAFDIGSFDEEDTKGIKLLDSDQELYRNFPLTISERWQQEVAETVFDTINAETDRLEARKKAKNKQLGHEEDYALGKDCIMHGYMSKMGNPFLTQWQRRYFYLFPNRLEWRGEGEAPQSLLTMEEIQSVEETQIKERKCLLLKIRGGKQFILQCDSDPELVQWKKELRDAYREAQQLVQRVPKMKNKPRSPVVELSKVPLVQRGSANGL
Chain of AP-2 complex subunit beta (Homo sapiens) (P63010 whole entry, looked up, the tested form may be a part, one chain of several): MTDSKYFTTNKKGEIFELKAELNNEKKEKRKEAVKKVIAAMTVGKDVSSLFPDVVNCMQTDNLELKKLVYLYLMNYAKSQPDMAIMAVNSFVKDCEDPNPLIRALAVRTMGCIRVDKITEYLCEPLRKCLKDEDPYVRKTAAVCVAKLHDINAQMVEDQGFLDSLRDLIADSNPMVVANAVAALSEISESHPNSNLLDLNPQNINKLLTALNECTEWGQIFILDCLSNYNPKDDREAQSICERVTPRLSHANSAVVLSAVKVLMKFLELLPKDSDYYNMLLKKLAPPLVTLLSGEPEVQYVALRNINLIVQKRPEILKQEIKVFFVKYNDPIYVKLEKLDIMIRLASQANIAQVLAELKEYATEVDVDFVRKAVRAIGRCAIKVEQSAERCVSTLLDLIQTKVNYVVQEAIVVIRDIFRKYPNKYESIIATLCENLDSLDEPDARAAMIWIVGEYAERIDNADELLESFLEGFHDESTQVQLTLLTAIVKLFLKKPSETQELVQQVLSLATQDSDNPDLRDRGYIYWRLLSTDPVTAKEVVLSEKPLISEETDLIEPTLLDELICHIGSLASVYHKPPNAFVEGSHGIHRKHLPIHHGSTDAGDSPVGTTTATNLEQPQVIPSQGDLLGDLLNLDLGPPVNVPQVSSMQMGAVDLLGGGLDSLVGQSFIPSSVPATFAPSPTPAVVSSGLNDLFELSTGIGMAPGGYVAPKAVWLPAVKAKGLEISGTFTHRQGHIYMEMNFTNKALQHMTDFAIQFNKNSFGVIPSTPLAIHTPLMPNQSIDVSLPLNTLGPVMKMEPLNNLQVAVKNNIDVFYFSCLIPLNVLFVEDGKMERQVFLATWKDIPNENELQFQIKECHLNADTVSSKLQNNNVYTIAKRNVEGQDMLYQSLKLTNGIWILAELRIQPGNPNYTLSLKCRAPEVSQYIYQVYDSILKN
Chain of Integrin beta-1 (Homo sapiens) + Integrin alpha-4 (Homo sapiens) (P05556 whole entry, looked up): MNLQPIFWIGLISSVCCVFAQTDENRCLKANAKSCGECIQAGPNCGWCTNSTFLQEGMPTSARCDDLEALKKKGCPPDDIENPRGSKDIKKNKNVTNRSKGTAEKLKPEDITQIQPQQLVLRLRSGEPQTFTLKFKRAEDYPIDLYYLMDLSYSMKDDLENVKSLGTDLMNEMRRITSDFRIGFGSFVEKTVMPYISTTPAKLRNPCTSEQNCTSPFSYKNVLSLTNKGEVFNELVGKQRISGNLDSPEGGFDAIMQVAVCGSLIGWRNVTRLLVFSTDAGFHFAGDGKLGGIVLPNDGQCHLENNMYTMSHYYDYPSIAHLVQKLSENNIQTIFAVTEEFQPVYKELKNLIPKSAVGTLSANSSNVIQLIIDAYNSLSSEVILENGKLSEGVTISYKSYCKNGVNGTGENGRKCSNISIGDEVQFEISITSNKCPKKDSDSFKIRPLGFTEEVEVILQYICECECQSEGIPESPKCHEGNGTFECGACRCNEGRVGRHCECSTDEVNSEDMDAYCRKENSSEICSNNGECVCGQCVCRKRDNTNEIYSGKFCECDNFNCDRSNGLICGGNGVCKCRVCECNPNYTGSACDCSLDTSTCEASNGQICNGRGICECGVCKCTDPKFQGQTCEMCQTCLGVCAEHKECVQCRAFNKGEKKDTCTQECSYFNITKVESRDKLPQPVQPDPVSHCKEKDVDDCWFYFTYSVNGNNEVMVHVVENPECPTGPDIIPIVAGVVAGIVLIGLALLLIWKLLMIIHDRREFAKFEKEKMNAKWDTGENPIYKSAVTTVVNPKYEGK
Chain of Integrin beta-1 (Homo sapiens) + Integrin alpha-4 (Homo sapiens) (P13612 whole entry, looked up): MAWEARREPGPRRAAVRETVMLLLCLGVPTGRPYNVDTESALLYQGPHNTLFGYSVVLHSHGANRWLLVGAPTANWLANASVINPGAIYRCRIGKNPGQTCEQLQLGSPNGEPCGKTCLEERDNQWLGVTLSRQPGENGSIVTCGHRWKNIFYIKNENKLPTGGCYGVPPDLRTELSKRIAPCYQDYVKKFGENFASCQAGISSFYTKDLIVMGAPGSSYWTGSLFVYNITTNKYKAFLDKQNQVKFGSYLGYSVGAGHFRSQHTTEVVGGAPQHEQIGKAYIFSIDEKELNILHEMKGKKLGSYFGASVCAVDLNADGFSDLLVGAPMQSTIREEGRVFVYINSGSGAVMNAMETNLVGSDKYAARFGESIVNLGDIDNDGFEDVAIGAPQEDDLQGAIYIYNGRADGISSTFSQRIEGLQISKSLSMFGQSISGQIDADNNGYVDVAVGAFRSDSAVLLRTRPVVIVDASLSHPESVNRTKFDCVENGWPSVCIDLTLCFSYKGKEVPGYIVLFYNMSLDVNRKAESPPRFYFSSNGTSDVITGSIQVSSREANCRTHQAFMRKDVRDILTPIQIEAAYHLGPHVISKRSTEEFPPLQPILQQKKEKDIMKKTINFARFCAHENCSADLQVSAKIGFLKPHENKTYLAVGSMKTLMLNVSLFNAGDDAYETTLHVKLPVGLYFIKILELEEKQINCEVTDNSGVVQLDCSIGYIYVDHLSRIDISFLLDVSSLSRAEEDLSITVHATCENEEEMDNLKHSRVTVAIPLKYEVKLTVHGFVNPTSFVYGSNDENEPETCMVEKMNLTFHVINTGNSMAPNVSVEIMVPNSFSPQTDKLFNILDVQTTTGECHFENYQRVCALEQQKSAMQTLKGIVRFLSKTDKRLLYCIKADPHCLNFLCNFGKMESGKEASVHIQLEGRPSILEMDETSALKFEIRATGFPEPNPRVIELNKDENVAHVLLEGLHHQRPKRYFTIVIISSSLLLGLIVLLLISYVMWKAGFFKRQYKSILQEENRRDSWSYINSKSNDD

O=C(O)/C=C/c1cccc(OCc2ccccc2)c1
inactive: percent of DMSO control GFP [1] 93.8% | GFP response vs DMSO [2] 105% | percent response of DMSO control [3] 93.4% | GFP response vs DMSO [4] 123% | GFP response, % of DMSO [5] 82.2% | vesicle binding response [6] 131% | inhibition [7] 5.61% | superoxide response (% of plate) [8] 104% | aptamer binding inhibition [9] 3% | response [10] 4.34% | inhibition [11] 13.5% | response [12] -4.03% | binding (% of control) [13] 94.3% | efflux inhibition (fraction of control) [14] -0.24 | inhibition [15] 8% | differentiation response [16] -8.96%
58.1%: double positive events [6]

COc1ccc(C2=C(CN(C)C)C(c3ccccc3)c3ccccc3O2)cc1 (stereo not drawn)
61.4%: double positive events [6]
inactive: percent of DMSO control GFP [1] 102% | GFP response vs DMSO [2] 105% | percent response of DMSO control [3] 96.6% | GFP response vs DMSO [4] 92% | GFP response, % of DMSO [5] 99.7% | vesicle binding response [6] 6270% | inhibition [7] 3.7% | superoxide response (% of plate) [8] 102% | aptamer binding inhibition [9] -2% | response [10] 10.4% | inhibition [11] 12.1% | response [12] -5.6% | binding (% of control) [13] 104% | efflux inhibition (fraction of control) [14] -0.14 | inhibition [15] 7% | differentiation response [16] 0.24%

N/C(=N\OC(=O)c1cccc(Br)c1)c1ccncc1
inactive: percent of DMSO control GFP [1] 103% | GFP response vs DMSO [2] 105% | percent response of DMSO control [3] 106% | GFP response vs DMSO [4] 111% | GFP response, % of DMSO [5] 94.2% | vesicle binding response [6] 166% | inhibition [7] 9.63% | superoxide response (% of plate) [8] 106% | aptamer binding inhibition [9] -2% | response [10] -7.41% | inhibition [11] 43.1% | response [12] 4.2% | binding (% of control) [13] 100% | efflux inhibition (fraction of control) [14] -0.115 | inhibition [15] 8% | differentiation response [16] -4.57%
62.9%: double positive events [6]

COc1ccccc1NC(=O)N1CCc2[nH]c3ccc(Cl)cc3c2C1
inactive: percent of DMSO control GFP [1] 101% | GFP response vs DMSO [2] 110% | percent response of DMSO control [3] 102% | GFP response vs DMSO [4] 121% | GFP response, % of DMSO [5] 94% | vesicle binding response [6] 135% | inhibition [7] -11.8% | superoxide response (% of plate) [8] 102% | aptamer binding inhibition [9] 2% | response [10] -11.2% | inhibition [11] -2.38% | response [12] 1.31% | binding (% of control) [13] 121% | efflux inhibition (fraction of control) [14] -0.42 | inhibition [15] -33% | differentiation response [16] 18.8%
62.4%: double positive events [6]

CC(=O)C1=C(O)C(=O)N(CC(=O)O)C1c1ccccc1Cl (stereo not drawn)
54.3%: double positive events [6]
inactive: percent of DMSO control GFP [1] 93.5% | GFP response vs DMSO [2] 136% | percent response of DMSO control [3] 88.6% | GFP response vs DMSO [4] 82.5% | GFP response, % of DMSO [5] 90.3% | vesicle binding response [6] 175% | inhibition [7] 10.3% | superoxide response (% of plate) [8] 106% | aptamer binding inhibition [9] 4% | response [10] -4% | inhibition [11] 1.11% | response [12] 0% | binding (% of control) [13] 100% | efflux inhibition (fraction of control) [14] -0.2 | inhibition [15] 13% | differentiation response [16] -4.91%

COc1cccc(CN2C(=O)N(C(C)C)C(N(O)C(=O)NC(C)C)C2(C)C)c1OC (stereo not drawn)
67.3%: double positive events [6]
inactive: percent of DMSO control GFP [1] 98.2% | GFP response vs DMSO [2] 103% | percent response of DMSO control [3] 115% | GFP response vs DMSO [4] 97.3% | GFP response, % of DMSO [5] 101% | vesicle binding response [6] 216% | inhibition [7] -11.9% | superoxide response (% of plate) [8] 84.9% | aptamer binding inhibition [9] -1% | response [10] -7.26% | inhibition [11] -6.77% | response [12] -0.84% | binding (% of control) [13] 97.4% | efflux inhibition (fraction of control) [14] -0.04 | inhibition [15] 26% | differentiation response [16] 7.09%

O=C(NCc1ccc2c(c1)OCO2)c1ccc2c(c1)OCCO2
inactive: percent of DMSO control GFP [1] 101% | GFP response vs DMSO [2] 105% | percent response of DMSO control [3] 105% | GFP response vs DMSO [4] 92.6% | GFP response, % of DMSO [5] 101% | vesicle binding response [6] 132% | inhibition [7] 11% | superoxide response (% of plate) [8] 104% | aptamer binding inhibition [9] -1% | response [10] 0.83% | inhibition [11] -6.32% | response [12] -0.38% | binding (% of control) [13] 103% | efflux inhibition (fraction of control) [14] -0.21 | inhibition [15] 11% | differentiation response [16] 20.3%
61%: double positive events [6]

CN(C)[C@@H]1C(=O)C(C(=O)NCN2CCCC2)=C(O)[C@@]2(O)C(=O)C3=C(O)c4c(O)cccc4[C@@](C)(O)C3CC12 (stereo partly drawn)
active: aptamer binding inhibition [9] 92% | inhibition [11] 94.1% | binding (% of control) [13] 30.6%
59%: double positive events [6]
inactive: percent of DMSO control GFP [1] 103% | GFP response vs DMSO [2] 119% | percent response of DMSO control [3] 112% | GFP response vs DMSO [4] 95.7% | GFP response, % of DMSO [5] 93.3% | vesicle binding response [6] 145% | inhibition [7] -45.9% | superoxide response (% of plate) [8] 107% | response [10] 12.3% | response [12] -6.79% | efflux inhibition (fraction of control) [14] -0.06 | inhibition [15] 8% | differentiation response [16] 19.6%

O=C(O)C1CCN(C(=O)COc2ccc3c4c(c(=O)oc3c2)CCC4)CC1
65.1%: double positive events [6]
inactive: percent of DMSO control GFP [1] 105% | GFP response vs DMSO [2] 105% | percent response of DMSO control [3] 101% | GFP response vs DMSO [4] 112% | GFP response, % of DMSO [5] 110% | vesicle binding response [6] 420% | inhibition [7] 6.55% | superoxide response (% of plate) [8] 105% | aptamer binding inhibition [9] 1% | response [10] -31% | inhibition [11] -5% | response [12] 1.29% | binding (% of control) [13] 109% | efflux inhibition (fraction of control) [14] 0 | inhibition [15] 3% | differentiation response [16] -1.05%
